# Results: PubChem BioAssay AID540275 (National Center for Advancing Translational Sciences (NCATS), 2011)
# The whole screen tested about 320,000 compounds, of which about 620 (0.19%) were called active. Not shown: some 6% with an inconclusive outcome. For the sample, actives were picked, then their nearest neighbours and some compounds at random. A number with no mark means an inactive call. Cut-off read from the data, not from the text of the source: active = activation above about 80%; inconclusive = between about 30% and that limit; inactive = weaker than that.
# Biological target: Transient receptor potential cation channel subfamily V member 1 (Homo sapiens) (UniProt Q8NER1)
# Sequence (Q8NER1 whole entry, looked up): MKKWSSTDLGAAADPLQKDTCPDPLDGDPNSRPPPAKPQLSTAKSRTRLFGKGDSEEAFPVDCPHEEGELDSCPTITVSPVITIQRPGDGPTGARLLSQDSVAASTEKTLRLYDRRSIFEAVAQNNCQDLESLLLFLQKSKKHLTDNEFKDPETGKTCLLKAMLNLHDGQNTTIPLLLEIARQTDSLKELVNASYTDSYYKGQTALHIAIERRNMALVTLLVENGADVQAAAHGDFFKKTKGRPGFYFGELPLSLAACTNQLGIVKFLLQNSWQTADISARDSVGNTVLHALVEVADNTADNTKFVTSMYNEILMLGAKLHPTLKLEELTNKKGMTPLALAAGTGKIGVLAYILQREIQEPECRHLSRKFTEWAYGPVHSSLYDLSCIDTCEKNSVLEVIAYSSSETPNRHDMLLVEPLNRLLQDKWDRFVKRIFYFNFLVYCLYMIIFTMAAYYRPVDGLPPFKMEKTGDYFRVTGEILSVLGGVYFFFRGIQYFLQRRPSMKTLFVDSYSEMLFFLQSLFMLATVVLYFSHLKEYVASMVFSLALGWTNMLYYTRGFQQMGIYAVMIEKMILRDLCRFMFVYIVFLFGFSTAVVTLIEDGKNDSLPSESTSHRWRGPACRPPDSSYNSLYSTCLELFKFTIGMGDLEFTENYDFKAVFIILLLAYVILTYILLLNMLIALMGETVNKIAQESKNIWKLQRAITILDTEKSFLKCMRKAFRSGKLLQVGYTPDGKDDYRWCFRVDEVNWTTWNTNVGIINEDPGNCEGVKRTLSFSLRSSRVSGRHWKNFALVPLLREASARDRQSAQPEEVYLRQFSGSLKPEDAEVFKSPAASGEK
# Assay: HTS Assay for Compounds that Act as Agonists of the Vanilloid Receptor 1; note: 0% is about no effect
# Conditions: TRPV1-expressing cells, Fluo-8 calcium influx, agonist mode; at 8.33 µM; hits give high values
# From the text: The transient receptor potential ion channel, family V, number 1, (TRPV1) is one of the most important molecular transducers of painful stimuli and a potential target for analgesic drug development. Although recent clinical trials with orthosteric antagonists have not produced a successful drug because of a hyperthermia side effect and their tendency to block thermal noxious pain, this ion channel is undeniably well placed in the pain pathway, and the idea of blocking pain signals before they enter the CNS is an excellent concept and of proven efficacy when TRPV1 agonists are used. We propose a new approach involving allosteric modulation to impose an activity-dependent constraint within the context of inflammation and tissue damage that would alter the responsiveness of the channel in a way that an orthosteric vanilloid antagonist cannot achieve. We believe that the allosteric modulator approach has not been explored for this target. The main goal of this proposal is to identify additional, new, potent allosteric modulators of TRPV1 that can be used to investigate TRPV1 function. Our recent report provides evidence of proof of concept, but the compounds are just at the edge of utility in terms of potency. […] The question of whether they can be used as analgesic agents is complex, but if suitable compounds are identified then testing for analgesic properties will be conducted. NIH Chemical Genomics Center [NCGC] NIH Molecular Libraries Probe Centers Network [MLPCN] MLPCN Grant: MH089480-1A1 Assay Submitter (PI): Michael Iadarola, National Institute of Dental and Cranofacial Research
# Upon TRPV1 activation in TRPV1 cells, the channel opens and extracellular cations flow through the channel into the cytosol. A calcium binding dye (Fluo-8) becomes fluorescent when bound to calcium. This dye is pre-loaded into cells and is used as a marker for calcium influx. The amount of accumulated calcium is precisely quantified using the FDSS kinetic reader and the calcium dye. For the HTS assay, freshly prepared cells are plated at a density of 2000/well in 3 ul medium in 1536-well plates and cultured overnight at 35.5C. Cells will be loaded with 1 ul of the homogeneous calcium dye (ABD Bioquest) at room temperature for 40 to 90 minutes. Plates will be loaded into the FDSS kinetic reader and a 1 sec / cycle for 10 second baseline signal will be measured. Compound library will then be added with a pintool at 23 nl and measured kinetically for 3 minutes. This portion of the read is considered the agonist portion of the screen. Following the 3 minutes of incubation, an on board pipettor will deliver 1 ul of capsaicin for a final concentration equal to the EC20. Signal will be measured kinetically for an additional 2 minutes. This portion of the read is considered the allosteric enhancer portion of the screen. The FDSS reader has a standard filter set capable of measuring calcium bound Fluo-8 (ex=480 and em=520 nm).
row,SMILES,activation
1,CC(=O)c1c(C)[nH]c(C(=O)COc2ccc3c(C)cc(=O)oc3c2)c1C,-2.89%
2,Cc1csc(=O)n1CCC(=O)OCC(=O)NNC(=O)c1ccc(Br)cc1,2.91%
3,O=C(CSC(=S)N1CCOCC1)c1cc(Br)cc(Br)c1O,-0.207%
4,CCN1C(=O)C(=O)N(CC(=O)Nc2cc(C)ccc2C)C1=O,-7.91%
5,S=C(NNC(=S)NC1CC2CCC1C2)NC1CC2C=CC1C2 (stereo not given),3.31%
6,COc1ccc(S(=O)(=O)N2CCOCC2)cc1NC(=O)c1ccc(OCC(C)C)c(OC)c1,3.95%
7,COc1cc(C(=O)NCC(c2ccco2)N2CCCC2)ccc1OCc1ccccc1 (stereo not given),3.05%
8,O=C(NC1CC1)c1cccc(Br)c1,-0.868%
9,CCN(CC)S(=O)(=O)c1ccc(OC)c(NC(=O)CCc2c(C)noc2C)c1,-1.51%
10,CC(C)n1ncc2c(C(=O)NCc3ccccc3CN(C)C)cc(C3CC3)nc21,1.42%
11,CCCCn1nc(C(=O)Nc2cccc(C(=O)NC3CC3)c2)c2ccccc2c1=O,17.8%
12,N#Cc1nc(-c2cccc3ccccc23)oc1N,-1.65%
13,Cc1cccc(C(=O)Nc2ccc(CC(=O)O)cc2)c1,1.02%
14,CN(C)C(=O)c1ccc(NC(=O)COC(=O)c2cc3c(s2)CCCCC3)cc1,1.68%
15,O=C(c1cc2cc(Br)cc(Br)c2oc1=O)N1CCOCC1,87.7% (active)
16,CC1CCCCC1NC(=O)NC(=O)COC(=O)C1=NN(c2ccccc2)C(=O)CC1 (stereo not given),0.278%
17,CC1Cc2ccccc2N1S(=O)(=O)c1cccc(C(=O)NCC(c2ccco2)N2CCCC2)c1 (stereo not given),0.253%
18,CCOc1ccc(OCC(=O)OC(C)C(=O)NC2CCCCC2C)cc1 (stereo not given),11.7%
19,OCC[C@H]1C[C@H](O)[C@@H](O)[C@]2(Cc3ccccc3CO2)O1,1.78%
20,CC1CCN(C2=NC(=O)/C(=C/c3ccc(O)cc3)S2)CC1,2.66%
21,Cc1cccc(C)c1NC(=O)COC(=O)c1c(C)nn(-c2ccccc2)c1C,0.597%
22,COc1ccc(C2=NN(C(=O)CSc3nnnn3C)C(c3ccco3)C2)cc1 (stereo not given),-0.899%
23,CC(NC(=O)COC(=O)c1ccc(Cl)cc1O)c1ccc(F)cc1 (stereo not given),96.5% (active)
24,O=S(=O)(Nc1cccc2cccnc12)c1cccc2cccnc12,3.75%
25,Cc1ccsc1/C=C1\SC(N2CCOCC2)=NC1=O,16.7%
26,COc1ccc(-c2csc(Cc3nc(O)cs3)n2)cc1,4.2%
27,Cc1nonc1C1CCCN1C(=O)c1cc(COc2cccc(C(F)(F)F)c2)on1 (stereo not given),2.83%
28,O=C(/C=C/c1ccc(Cl)c([N+](=O)[O-])c1)c1ccc(O)cc1,83.8% (active)

row,SMILES,activation
1,CSc1ccc(Cl)c(C(=O)OCC(=O)N2CCNC2=O)c1,5.56%
2,O=C(NCCc1ccc(F)cc1)c1ccc(S(=O)(=O)N2CCCCC2)cc1,28.8%
3,NC(=O)NCCCC(=O)O,5.36%
4,COc1ccc(CCn2c(=N)c(C(=O)NCC3CCCO3)cc3c(=O)n4cccc(C)c4nc32)cc1OC (stereo not given),4.61%
5,Cc1cnc(NC(=O)c2ccc(Cl)nc2)s1,1.7%
6,Cc1cccc(Nc2nnc(SCC(=O)c3c(N)n(C4CC4)c(=O)[nH]c3=O)s2)c1C,-1.01%
7,O=C(CN1CCc2ccccc2C1)Nc1cccc(S(=O)(=O)N2CCOCC2)c1,13.1%
8,CCc1noc(C)c1C(=O)Nc1nc2ccc(OC)cc2s1,8.32%
9,COc1cccc2cc(C(C)N(CCCN3CCOCC3)C(=O)Nc3ccc(Cl)cc3)oc12 (stereo not given),85.6% (active)
10,COc1ccc(C(=O)N2CCN(c3ncccn3)CC2)cc1S(=O)(=O)N1CCOCC1,4.11%
11,CC(OC(=O)Cc1ccc(F)cc1)C(=O)N1CCc2ccccc21 (stereo not given),16.3%
12,CCCN(CC(=O)NC(=O)NC1CCCCC1)CC(=O)Nc1cc(Cl)ccc1Cl,3.99%
13,O=C1/C(=C\c2ccsc2)NC(=S)N1c1ccccc1,2.57%
14,CCOC(=O)[C@H]1[C@H]2COc3ccc(OC)cc3[C@@H]2N2C(=O)c3ccc(F)cc3NC(=O)[C@@]12C,88.1% (active)
15,O=C(O)/C=C/c1cn(Cc2ccccc2)nc1-c1cccs1,2.25%
16,O=C(CNS(=O)(=O)c1ccc2c(c1)OCCCO2)N1CCN(c2ccc(F)cc2)CC1,-2.51%
17,CCCCn1c(N)c(N(CCC(C)C)C(=O)COC(=O)c2cccnc2OCC)c(=O)[nH]c1=O,1.64%
18,CC(=O)c1ccc(OCCCC(=O)Nc2ccc(C)c(S(=O)(=O)N3CCOCC3)c2)cc1,5.88%
19,C=C1CCC(N(O)c2cc(C)on2)C(=C)CCC2C1CC2(C)C (stereo not given),13.2%
20,COc1ccc(NC(=O)CC2SC(N3CCCCC3)=NC2=O)cc1OC (stereo not given),1.55%
21,C=C(C)CNc1cc(S(=O)(=O)N2CCOCC2)ccc1Oc1ccccc1,-6.07%
22,Cc1ccc(S(=O)(=O)N(C)C)cc1NC(=O)CN1c2cccc3cccc(c23)S1(=O)=O,-5.6%
23,CN(c1ccccc1)S(=O)(=O)c1cccc(NC(=O)Cc2ccc(Cl)cc2)c1,6.78%
24,CC(C)(C)C(=O)OCc1nc(-c2ccc(O)c(O)c2)cs1,91.2% (active)
25,CN(C(=O)COC(=O)Cn1cnc2c1c(=O)n(C)c(=O)n2C)C1(C#N)CCCCC1,-2.27%
26,O=C(CSc1nnc(CN2CCCC2)n1-c1ccc(F)cc1)c1ccc2c(c1)OCO2,4.88%
27,COc1ccc(S(=O)(=O)N2CCN(CC(=O)N3c4ccccc4CC3C)CC2)cc1OC (stereo not given),-0.777%
